Laboratory results published in PubChem BioAssay AID1159580 (chemical genetic matrix, 2015).
About 2,000 (36%) of roughly 5,500 compounds were called active. Inconclusive results (about 18%) are left out. No stated cut-off is given here; in the data, active means normalized growth mostly below about 0.91 (no sharp cut-off); inconclusive means no clear call, values can overlap the other calls; inactive means mostly above about 0.92. Some of the results follow.

Assay: chemical genetic growth profiling, strain panel (AID 1159580);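 further: tested at 20 µM; growth read once vehicle control cultures reached saturation at 30 °C; 1 = growth at the plate median or of vehicle wells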
Settings: S. cerevisiae deletion strains, growth OD

Measured: normalized growth

O=c1cc(C(F)(F)F)[nH]c2c(Cl)cccc12
active: locus YAL013W, strain DEP1, stronger effect = lower value 0.884 | locus YBR229C, strain ROT2, stronger effect = lower value 0.816 | locus YDL101C, strain DUN1, stronger effect = lower value 0.883 | locus YEL061C, strain CIN8, stronger effect = lower value 0.886 | locus YGR078C, strain PAC10, stronger effect = lower value 0.813 | locus YGR229C, strain SMI1, stronger effect = lower value 0.929 | locus YHR087W, strain rtc3, stronger effect = lower value 0.831 | locus YJR043C, strain POL32, stronger effect = lower value 0.905 | locus YJR075W, strain HOC1, stronger effect = lower value 0.779 | locus YLR058C, strain SHM2 (second series), stronger effect = lower value 0.84 | locus YMR219W, strain ESC1, stronger effect = lower value 0.831 | locus YMR263W, strain SAP30, stronger effect = lower value 0.844 | locus YNL153C, strain GIM3, stronger effect = lower value 0.86 | locus YNL322C, strain KRE1, stronger effect = lower value 0.863 | locus YPL055C, strain LGE1, stronger effect = lower value 0.823
inactive: locus YDR150W, strain NUM1, stronger effect = lower value 0.86 | locus YHR030C, strain SLT2, stronger effect = lower value 0.847 | locus YLR039C, strain RIC1, stronger effect = lower value 0.846 | locus YLR085C, strain ARP6, stronger effect = lower value 0.827 | locus YLR262C, strain YPT6, stronger effect = lower value 0.847 | locus YML094W, strain GIM5, stronger effect = lower value 0.938 | locus YNL298W, strain CLA4 (second series), stronger effect = lower value 0.902 | locus YNR030W, strain Alg12, stronger effect = lower value 0.919 | locus YOL006C, strain TOP1, stronger effect = lower value 0.913 | locus YPL241C, strain CIN2, stronger effect = lower value 0.935 | locus YPR135W, strain CTF4, stronger effect = lower value 0.874
